Inconclusive results are not listed. Unmarked numbers belong to inactive results. Active and inactive are the calls of the source. Calls follow the shape of the dose curve; as a rule, active = well fitted activation curve with a large enough effect in the main read-out, with a control signal flat (not every such curve was filed as active); inconclusive = small, poorly fitted or top-dose-only effect, or effect the other way, or a change in a side signal; inactive = flat fitted curve, though single readings scatter.
Target: 3',5'-cyclic-AMP phosphodiesterase 4B (Homo sapiens) (UniProt Q07343)
Assay: qHTS Assay for Inhibitors of PDE-IV (AID 607); as to activation (PDE inhibition): % of control where 0% means no effect
Settings: HEK293 ACTOne CNG channel cells, membrane potential fluorescence; series mostly up to 22.9 µM; activation (PDE inhibition): at the top concentration
Source text: NIH Chemical Genomics Center [NCGC]
NIH Molecular Libraries Screening Centers Network [MLSCN]
The cyclic nucleotide phosphodiesterases (PDEs) are proteins that catalyze hydrolysis of 3', 5'-cyclic nucleotides, such as cyclic adenosine monophosphate (cAMP) and cyclic guanosine monophosphate (cGMP), to their corresponding 5'-nucleotide monophosphates. These enzymes play an important role in controlling cellular concentrations of cyclic nucleotides and have a central role in a variety of intracellular signaling events. cAMP PDEs are emerging as a promising class of drug targets in asthma and cardiovascular disease therapeutic areas.
There are no commercially available cell-based screening assays for PDE inhibitors: currently biochemical assays are done using pure substrates (cAMP or cGMP) and purified recombinant PDE enzymes. As with other biochemical screens on intracellular targets, false positives and false negatives may result from issues involving cell membrane permeability, cellular metabolism, and the like.
Here we report the development of a cell-based screening assay for cAMP phosphodiesterase (PDE) inhibitors. The assay is based on the BD ACTOne# technology (BD Biosciences) which utilizes a modified cyclic nucleotide-gated channel (CNG) to monitor intracellular cAMP changes in live cells. The CNG channel is localized on the plasma membrane, and opens when the intracellular cAMP level increases, resulting in ion flux and cell membrane depolarization. The influx of cations through the CNG channel can be quantified using membrane potential (MP) dyes. We modified the BD ACTOne technology to allow the detection of PDE inhibitors, and performed an inhibitor screen for PDE-IV, which is expressed endogenously in HEK293 cells. We optimized this assay in homogeneous 1536-well plate assay format for high throughput screening.
NCGC Assay Protocol Summary:
The medium contained 10% FBS (Invitrogen), 2 mM L-glutamine, and 250 ug/ml G418 (Cellgro) and 1 ug/ml puromycin (Clontech). ACTOneTM parental cells (BD Biosciences) were maintained in the same medium without puromycin.
The activity of the CNG channel was measured by BD ACTOneTM membrane potential dye kit (BD Biosciences). Forskolin, a positive control for cAMP activation and RO 20-1724, a PDE inhibitor, were both purchased from Sigma and solublized in DMSO.
Sequence,Parameter,Value,Description
1,Reagent,3 uL,1000 cells/well 1536 TC treated Black plate
3,Compound,0.5 uL,Kalypsys dispense RO 20-1724 100 uM final [A]
4,Reagent,3 uL,BD membrane potential dye
6,Compound,23 nL,Final concentration was 0.7nM to 22.9uM
8,Detector,EX 535 / EM 590 [B],Envision
Footnotes: [A] The stock 2 mM RO 20-1724 PDE inhibitor was made in 10 % DMSO. Parental cell line received 10 uM forskolin + 100 uM RO. [B] Envsion settings: Bottom Excitation 535/20 nm top emission 590/20, gain of 150 and 5 flashes per well.
Keywords: PDE, PDE-IV, cytotoxicity, flourescence, MLSMR, MLSCN, NIH Roadmap, qHTS, NCGC
Potency is read from the fitted curve at half-maximal effect.

3',5'-cyclic-AMP phosphodiesterase 4B (Homo sapiens), sequence (Q07343 whole entry, looked up): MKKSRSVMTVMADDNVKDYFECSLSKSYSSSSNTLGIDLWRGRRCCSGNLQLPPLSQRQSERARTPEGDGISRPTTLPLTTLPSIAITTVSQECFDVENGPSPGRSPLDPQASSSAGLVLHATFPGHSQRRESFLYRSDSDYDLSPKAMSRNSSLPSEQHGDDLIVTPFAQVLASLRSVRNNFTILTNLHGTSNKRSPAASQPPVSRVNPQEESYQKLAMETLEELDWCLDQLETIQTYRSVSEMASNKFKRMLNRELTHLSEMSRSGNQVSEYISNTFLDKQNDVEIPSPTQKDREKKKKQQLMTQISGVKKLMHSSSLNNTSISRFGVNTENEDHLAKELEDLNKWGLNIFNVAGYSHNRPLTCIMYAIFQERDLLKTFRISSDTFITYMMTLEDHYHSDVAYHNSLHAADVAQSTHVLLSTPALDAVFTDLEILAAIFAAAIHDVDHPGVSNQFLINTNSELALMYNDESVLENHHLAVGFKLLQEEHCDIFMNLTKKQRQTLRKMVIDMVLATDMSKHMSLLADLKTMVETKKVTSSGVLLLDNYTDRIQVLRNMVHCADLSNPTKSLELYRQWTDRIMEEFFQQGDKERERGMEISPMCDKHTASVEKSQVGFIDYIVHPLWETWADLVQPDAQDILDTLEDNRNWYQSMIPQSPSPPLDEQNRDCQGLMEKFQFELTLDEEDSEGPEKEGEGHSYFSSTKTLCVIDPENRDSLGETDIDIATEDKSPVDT

SMILES	activation (PDE inhibition)	Potency
COc1cc([C@H]2c3cc4c(cc3[C@@H](O[C@H]3O[C@H]5CO[C@@H](C)O[C@H]5[C@@H](O)[C@@H]3O)[C@@H]3COC(=O)[C@H]23)OCO4)cc(OC)c1O	-6.53%	
CC(C)C[C@@H](CC(=O)N[C@@H](CCC(=O)O)CC(=O)O)NC(=O)[C@@H]1CNCC[C@H]1NC(=O)C[C@@H](NC(=O)C[C@H](Cc1c[nH]c2ccccc12)NC(=O)[C@@H]1CNCC[C@H]1N)C(C)C	-4.48%	
C#CCCCC(=O)Nc1ccccc1	7.41%	
C[C@@]1(C(NC(=O)c2cccs2)c2ccc(-c3ccccc3)cc2)C[C@H]1C1CCCCC1 (stereo not given in full)	10.8%	
CC(=O)O[C@H]1C(=O)[C@]2(C)[C@H]([C@H](OC(=O)c3ccccc3)[C@@]3(O)C[C@H](OC(=O)[C@@H](O)[C@@H](NC(=O)c4ccccc4)c4ccccc4)C(C)=C1C3(C)C)[C@]1(OC(C)=O)CO[C@@H]1C[C@@H]2O	-20.6%	
COC(=O)[C@H]1C[C@@H]1[C@H](NC(=O)Oc1ccc(F)cc1)c1ccccc1	2.34%	
COC(=O)[C@@]1(Cc2ccccc2)[C@H]2c3cc(C(=O)N4CCCC4)n(Cc4ccccn4)c3C[C@H]2CN1C(=O)c1ccccc1	-0.105%	
C=CCN1CCc2c(cc(O)c(O)c2Br)[C@H](c2ccccc2)C1	21.7%	
CC1CCN(CC[C@@H]2CCCN2S(=O)(=O)c2cccc(O)c2)CC1	3.22%	
COc1cccc2c1[C@@H]1CN(CCCCn3c(=O)[nH]c4c(sc5ncc(-c6ccccc6)nc54)c3=O)C[C@H]1CO2	-28.4%	
CC(=O)Oc1ccc(/C=C\C(=O)C[C@@H]2O[C@@H](Oc3cc(OC(C)=O)c4c(c3)O[C@@H](c3ccc(OC(C)=O)cc3)CC4=O)[C@H](OC(C)=O)[C@H](OC(C)=O)[C@@H]2OC(C)=O)cc1	0.05%	
COC(=O)[C@@]1(Cc2ccccc2)[C@H]2c3cc(C(=O)N4CCCC4)n(Cc4nc5ccccc5[nH]4)c3C[C@H]2CN1C(=O)c1ccccc1	2.1%	
O=C(/C=C\c1ccc(O)c(O)c1)O[C@H]1C[C@@](O)(C(=O)O)C[C@H](O)[C@@H]1O	-4.87%	
CC(C)C1=CC2=CC[C@H]3[C@@](C)(CCC[C@]3(C)C(=O)O)[C@@H]2CC1	-18.9%	
C=C1C(=O)O[C@H]2C[C@@]3(C)CCCC(=C)[C@@H]3C[C@H]12		7.55 µM (active)
Nc1ncnc2c1ncn2[C@@H]1O[C@@H](COP(=O)(O)OP(=O)(O)OP(=O)(O)OP(=O)(O)OC[C@@H]2O[C@@H](n3cnc4c(N)ncnc43)[C@@H](O)[C@H]2O)[C@H](O)[C@@H]1O	16.2%	
Nc1ncnc2c1ncn2[C@@H]1O[C@@H](CO)[C@H](O)[C@@H]1O	24.1%	
N#C[C@@H](Cc1ccc(O)c(O)c1)C(=O)N1CCc2ccccc21	-10.1%	
CCCC/C=C/C(NC(=O)Oc1cccc(C(F)(F)F)c1)c1ccccc1 (stereo not given)	3.85%	
COc1ccccc1C[C@@H](Cc1nc2ccccc2[nH]1)c1nc2ccccc2[nH]1	28.8%	

SMILES	activation (PDE inhibition)	Potency
COc1ccc(COC2OC[C@]3(C)[C@H]4C5=C(CN3C(=O)OC(C)(C)C)[C@H](C)C(CO)C(CO)C5CC[C@@H]24)cc1 (stereo not given in full)	-14.1%	
COC(=O)[C@@]1(Cc2ccc(OC)cc2)[C@H]2c3cc(C(=O)N(C)C)n(CCN4CNCC4=O)c3C[C@H]2CN1C(=O)c1ccccc1	11.1%	
CC(C)(C)c1cc(Br)c(O)c(CN(Cc2cc(C(C)(C)C)cc(Br)c2O)C2CCCCC2)c1	-7.52%	
COc1cccc(-c2oc3ccccc3c(=O)c2O)c1	25.8%	
O=C(NCc1cc(F)cc2c1OCCO2)[C@H]1C[C@@H]1[C@H](NP(=O)(c1ccccc1)c1ccccc1)c1ccccc1	17.5%	
COC(=O)[C@@]1(Cc2ccccc2)[C@H]2c3cc(C(=O)N4CCCC4)n(Cc4cc(F)cc5c4OCOC5)c3C[C@H]2CN1C(=O)c1ccccc1	20.3%	
NCCC[C@@H](CC(=O)N[C@@H]1CCNC[C@H]1C(=O)N[C@H](CC(=O)N[C@@H](CCC(=O)O)CC(=O)O)Cc1c[nH]c2ccccc12)NC(=O)C[C@H](CO)NC(=O)[C@@H]1CNCC[C@H]1N	0.469%	
CC(C)C[C@@H](CC(=O)N[C@@H](CCC(=O)O)CC(=O)O)NC(=O)[C@@H]1CCCC[C@H]1NC(=O)C[C@H](CCCN)NC(=O)C[C@H](Cc1ccccc1)NC(=O)[C@@H]1CNCC[C@H]1N	-10.8%	
CC(C)[C@@H](CC(=O)N[C@@H]1CCNC[C@H]1C(=O)N[C@H](CC(=O)N[C@@H](CCC(=O)O)CC(=O)O)Cc1ccccc1)NC(=O)C[C@H](Cc1c[nH]c2ccccc12)NC(=O)[C@@H]1CCCC[C@H]1N	-6.71%	
NCCC[C@@H](CC(=O)N[C@@H]1CCNC[C@H]1C(=O)N[C@H](CC(=O)N[C@@H](CCC(=O)O)CC(=O)O)Cc1c[nH]c2ccccc12)NC(=O)C[C@H](Cc1c[nH]c2ccccc12)NC(=O)[C@@H]1CCCC[C@H]1N	-12.6%	
CCCC[C@H]1C(=O)N(c2ccccc2)N(c2ccc(O)cc2)C1=O	10.5%	
C/C(=C\COc1cc(=O)[nH]c2ccccc12)CC[C@@H](O)C(C)(C)O	5.39%	
COc1cc([C@@H]2Oc3cc([C@H]4Oc5cc(O)cc(O)c5C(=O)[C@H]4O)ccc3O[C@H]2CO)ccc1O	-11.2%	
CNC(=O)[C@H](C)[C@@H]1C[C@@]1(C)[C@@H](NC(=O)OCc1ccccc1)c1ccccc1	4.39%	
Nc1ccccc1C(=O)C[C@@H](N)C(=O)O	2.34%	
CC(C)C[C@@H](CC(=O)N[C@@H](CCCN)CC(=O)N[C@@H]1CCNC[C@H]1C(=O)N[C@H](CC(=O)N[C@@H](CCC(=O)O)CC(=O)O)CC(C)C)NC(=O)[C@@H]1CCCC[C@H]1N	4.04%	
CCN1CCC[C@@H]1CNC(=O)c1c(O)c(Cl)cc(Cl)c1OC	7.78%	
CC(C)C[C@@H](CC(=O)N[C@@H](CCC(=O)O)CC(=O)O)NC(=O)[C@@H]1CCCC[C@H]1NC(=O)C[C@H](CCCN)NC(=O)C[C@H](Cc1ccccc1)NC(=O)[C@@H]1CCCC[C@H]1N	-22.8%	
C[C@@]1(C(NC(=O)Cc2ccc(C(F)(F)F)cc2)c2ccc(-c3ccccc3)cc2)C[C@H]1C1CCCCC1 (stereo not given in full)	-2.64%	
Cc1cc(C)c(/C=C2/C(=O)Nc3ccccc32)[nH]1	9.97%	
